Values joined by “and” are separate entries in the source; they are usually repeats but may differ in a detail not shown here. Equal values may be shown once. Records with an inconclusive call do not appear. A call without a number means that no potency is given here. Active and inactive are the calls of the source. The call rests on the fitted dose curve; in most records, active means well fitted activation curve with a large enough effect in the repeat runs; inconclusive means weak or mixed curves; inactive means no such curve, though single readings can be large or run the other way.
The molecules below were run against Nuclear receptor subfamily 1 group I member 2 (Homo sapiens) (UniProt O75469) (assay: Human pregnane X receptor (PXR) small molecule agonists, qHTS assay (AID 1346982; further: nearly all actives have a fitted effect of over 35% in size)). Settings: PXR-Luc HepG2, CYP3A4 luciferase reporter, 24 h; series mostly up to 92.4 µM.
Excerpt: National Center for Advancing Translational Sciences [NCATS]
NIH Chemical Genomics Center [NCGC]
U.S. Environmental Protection Agency [EPA]
National Institutes of Environmental Health Sciences [NIEHS]
National Toxicology Program [NTP]
The human pregnane X receptor (hPXR) regulates the expression of several drug metabolizing enzymes and induction of these proteins is a major mechanism for developing drug resistance in cancer. One such key enzyme catalyzing the drug metabolism is cytochrome P450 3A4 (CYP3A4). Changes in CYP3A4 expression affect drug metabolism, thereby reducing the therapeutic efficacy and altering toxicological response to a drug and which finally causes adverse drug interaction. To screen Tox21 libraries for compounds that activate hPXR-mediated CYP3A4 gene expression, PXR-Luc HepG2 cells were used.
PXR-Luc HepG2 cells were dispensed at 2,000 per well in 5uL of assay medium containing 5% charcoal-stripped FBS into white solid bottom 1536-well plates (Corning Life Sciences, Corning, NY) using a Multidrop Combi (Thermo Scientific, Waltham, MA) dispenser. The assay plates were incubated at 37 C and 5% CO2 for 5hr, and then 23nL of compounds dissolved in DMSO and positive control were transferred using a Pintool station (Wako, San Diego, CA). The assay plates were incubated at 37C and 5% CO2 for 24hr. For luciferase read, 4uL of ONE-Glo reagent (Promega Corporation, Madison, WI) was added to each well of the assay plates using Flying Reagent Dispenser (FRD, Aurora Discovery, San Diego, CA) and incubated the assay plates at room temperature for 30min. The luminescence signal was quantified using a ViewLux plate reader (Perkin Elmer, Shelton, CT).
Potency means the concentration at half of the fitted maximal effect.

Chain of Nuclear receptor subfamily 1 group I member 2 (Homo sapiens) (O75469 whole entry, looked up): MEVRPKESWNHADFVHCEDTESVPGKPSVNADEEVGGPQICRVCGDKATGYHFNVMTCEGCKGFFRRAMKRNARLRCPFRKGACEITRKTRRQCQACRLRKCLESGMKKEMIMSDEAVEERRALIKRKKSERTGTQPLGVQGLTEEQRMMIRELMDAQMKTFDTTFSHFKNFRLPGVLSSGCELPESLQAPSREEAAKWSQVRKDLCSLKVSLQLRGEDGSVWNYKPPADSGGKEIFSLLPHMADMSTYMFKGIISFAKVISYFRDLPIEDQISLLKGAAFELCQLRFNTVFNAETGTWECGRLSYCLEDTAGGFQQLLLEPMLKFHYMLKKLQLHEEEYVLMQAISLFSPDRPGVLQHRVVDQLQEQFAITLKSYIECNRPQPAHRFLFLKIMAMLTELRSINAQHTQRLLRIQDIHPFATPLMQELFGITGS

Row | Compound | Potency
1 | CC(C)CCCCCOC(=O)c1ccccc1C(=O)OCCCCCC(C)C | 48 µM (active)
2 | ClCCN1CCOCC1 | inactive
3 | CCCN(CCC)CCc1c[nH]c2ccccc12 | inactive
4 | COc1cc(N)c(Cl)cc1C(=O)NC1CN2CCC1CC2 (stereo not given) | inactive
5 | O=[N+]([O-])c1ccc(Oc2ccc(C(F)(F)F)cc2[N+](=O)[O-])cc1 | 17.2 µM (active)
6 | C[C@]12CC[C@@H]3c4ccc(OC(=O)N(CCCl)CCCl)cc4CC[C@H]3[C@@H]1CC[C@@H]2O | inactive
7 | C=CCOC(N)=O | inactive
8 | ClC(Cl)=C(c1ccc(Cl)cc1)c1ccc(Cl)cc1 | 62.6 µM (active) and 48.6 µM (active)
9 | Nc1ccc(Cl)cc1C(=O)c1ccccc1 | 61.1 µM (active)
10 | CCCCCCCCCC[N+](C)(C)CCCCCCCCCC | inactive
11 | CCN(CC)c1c([N+](=O)[O-])cc(C(F)(F)F)c(N)c1[N+](=O)[O-] | 6.86 µM (active)
12 | CC(C)OC(=O)C(O)(c1ccc(Cl)cc1)c1ccc(Cl)cc1 | 21.7 µM (active)
13 | c1cc[c]([Sb]([c]2ccccc2)[c]2ccccc2)cc1 | 54.5 µM (active)
14 | [Hg+2].[I-].[I-] | 2.43 µM (active)
15 | COP(=S)(OC)Oc1cc(Cl)c(Br)cc1Cl | 12.2 µM (active)
16 | CC(C)(C)OO | inactive
17 | N#C/C=C/c1ccccc1 | inactive
18 | ClC1=C(Cl)[C@]2(Cl)[C@@H]3[C@@H]4C[C@@H]([C@H]5O[C@@H]45)[C@@H]3[C@@]1(Cl)C2(Cl)Cl | 13.7 µM (active)
19 | CCOC(=O)c1ccccc1S(=O)(=O)NC(=O)Nc1nc(Cl)cc(OC)n1 | inactive
20 | Clc1ccc(Oc2ccccc2)cc1 | inactive

Row | Compound | Potency
21 | CC(C)CC(C)N (stereo not given) | inactive
22 | CC(C)[C@H](C(=O)OC(C#N)c1cccc(Oc2ccccc2)c1)c1ccc(OC(F)F)cc1 (stereo not given in full) | 9.69 µM (active)
23 | O=C(CBr)c1ccc(O)cc1 | inactive
24 | Cc1cc(Cl)ccc1O[C@H](C)C(=O)O | inactive
25 | CCCCOCN(C(=O)CCl)c1c(CC)cccc1CC | 2.73 µM (active)
26 | C[C@@H]1O[C@@H](O[C@H]2C[C@@H](O)[C@]3(CO)[C@H]4[C@H](O)C[C@]5(C)[C@@H](C6=CC(=O)OC6)CC[C@]5(O)[C@@H]4CC[C@]3(O)C2)[C@H](O)[C@H](O)[C@H]1O | inactive
27 | CCN(CC)C(=S)[S-].CCN(CC)C(=S)[S-].[Zn+2] | 4.29 µM (active)
28 | N#CSCSC#N | 22.2 µM (active) and 19.1 µM (active)
29 | ClCc1ccccc1CCl | inactive
30 | Oc1ccc2ccc3cccc4ccc1c2c34 | 27.3 µM (active)
31 | CC(C)(C)c1ccc(CSc2cnn(C(C)(C)C)c(=O)c2Cl)cc1 | inactive
32 | CC1(C)[C@H](C(=O)O[C@H](C#N)c2cccc(Oc3ccccc3)c2)[C@@H]1/C=C(\Cl)C(F)(F)F | 3.57 µM (active) and 2.43 µM (active)
33 | COc1ccc(/C(=C/C(=O)N2CCOCC2)c2ccc(Cl)cc2)cc1OC | 15.4 µM (active)
34 | CC(C)OS(C)(=O)=O | inactive
35 | c1ccc2cc3c(cc2c1)-c1cccc2cccc-3c12 | 2.4 µM (active)
36 | CNC(C)Cc1ccc2c(c1)OCO2 (stereo not given) | inactive
37 | CCCOCC(=Nc1ccc(Cl)cc1C(F)(F)F)n1ccnc1 | 24.3 µM (active)
38 | CC(C)[C@H](C(=O)O[C@H](C#N)c1cccc(Oc2ccccc2)c1)c1ccc(Cl)cc1 | 4.32 µM (active)
39 | CC(=[OH+])/C=C(/C)[O-].CC(=[OH+])/C=C(\C)[O-].CC(=[OH+])/C=C(\C)[O-].[Fe] | inactive
40 | N#CCc1ccc(Cl)cc1 | inactive

— PubChem BioAssay (Tox21)
